Laboratory results taken from PubChem BioAssay AID1347076 (National Center for Advancing Translational Sciences (NCATS), 2019).
The whole screen tested about 400,000 compounds, of which about 13,000 (3.2%) were called active. A call without a number means that no potency is given here. Inconclusive results (about 18%) are left out. Calls follow the shape of the dose curve; as a rule, active = well fitted cell-killing curve with a large enough effect; inconclusive = small, poorly fitted or top-dose-only effect, or effect the other way; inactive = flat fitted curve, though single readings scatter. For the sample, actives were picked, then their nearest neighbours and some compounds at random.

Test: qHTS assay for MDR1-selective chemotherapeutics: Primary screen using the drug-selected MDR subline cells KB-V1; also: nearly all actives have a fitted effect of over 60% in size
Settings: KB-V1 MDR cells viability, CellTiter-Glo, 72 h; series mostly up to 46.1 µM
In short: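 Readout: CellTiter-Glo luminescence, 10 min after addition. Cells: KB-V1 MDR subline, 72 h at 37 degrees C with compound. Analysis: corrected, normalized data fitted to concentration-effect curves.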
Potency is read from the fitted curve at half-maximal effect.

Structure (SMILES) | Potency
Cc1cccc(-n2ccnc2SCC(=O)Nc2cc(C(F)(F)F)ccc2Cl)c1 | inactive
CCOC(=O)c1c(NC(=O)CSc2nnc(CN3CCOCC3)n2C)sc2c1CCCC2 | 5.8 µM (active)
CCOc1cccc2c1N[C@@H](c1ccc(C(=O)O)cc1)[C@H]1CC=C[C@@H]21 | inactive
COC(=O)c1cc(Oc2ccc(S(=O)(=O)N3CCOCC3)cc2[N+](=O)[O-])cc(C(=O)OC)c1 | inactive
O=C(CNCc1ccc(F)cc1)Nc1ccccc1-c1ccccc1 | 13 µM (active)
CC1(C(=O)NS(=O)(=O)c2ccccc2)CCN1C(=O)c1ccccc1 (configuration not stated) | inactive
Cc1ccc(C(C)(C)C)c(OCCCCN2CCCC2)c1 | 20.6 µM (active)
COC(=O)c1sccc1NC(=O)c1ccc(Cl)cc1 | inactive
Cc1cccc(OCCSc2nc3ccccc3n2CC(=O)N2CCCCC2)c1C | inactive
CO[C@@H]1CN(C)C(=O)c2cc(NC(=O)C3CC3)ccc2OC[C@H](C)N(C(=O)CN2CCOCC2)C[C@@H]1C | inactive
Cc1nnc(OCC(=O)NCCC2=CCCCC2)c2ccccc12 | inactive
COc1cc(NC(=O)c2ccccc2NS(=O)(=O)c2ccc(Cl)s2)cc(OC)c1 | 10.3 µM (active)
COc1ccc(C(=O)N(C)Cc2ccc(OC)c(OC)c2OC)cc1S(=O)(=O)N1CCOCC1 | inactive
Cc1ccc(S(=O)(=O)N2CCN(c3ccccc3)CC2)cc1C | inactive
CC(C)(C)c1ccc(C(=O)NNC(=O)Cc2ccccc2)cc1 | inactive
CC1(C(=O)NS(=O)(=O)c2ccc(Cl)cc2)CCN1C(=O)CC1CCCC1 (configuration not stated) | inactive
CN(C)c1nc(N)nc(CSc2nnnn2-c2cccc3ccccc23)n1 | 6.51 µM (active)
CCOC(=O)[C@]12CCC=C1N(Cc1ccco1)C(=O)[C@H](CC(=O)NCc1cccc(C(F)(F)F)c1)C2 | inactive
Cc1nn(-c2ccccc2)c(C)c1NC(=O)COc1ccc(Cl)cc1Cl | 2.31 µM (active)
CCCCCCNC(=O)O[C@H]1CN(C(=O)OC(C)C)N(C(=O)OC(C)C)[C@@H]2CN(S(=O)(=O)c3ccc(C)cc3)C[C@]12O | inactive
COc1ccc(CC(=O)Nc2ccc3c(c2)CCC3)cc1S(=O)(=O)N1CCOCC1 | inactive
CC1(C2CC2)NC(=O)N(CC(=O)N2CCN(c3ccccc3F)CC2)C1=O (configuration not stated) | inactive
Cc1ccc(C(=O)NC(C)C(c2cccs2)N2CCOCC2)cc1C (configuration not stated) | inactive
Cc1ccc(NS(=O)(=O)c2ccc3c(c2)oc(=O)n3C)c(C)c1 | inactive
Cn1nnc2c(N3CCN(c4ccccc4)CC3)ncnc21 | inactive

Structure (SMILES) | Potency
CCOC(=O)c1c(C)[nH]c(C)c1S(=O)(=O)N1CCCC(C(=O)NCc2ccccc2Cl)C1 (configuration not stated) | inactive
Cc1cccc(C=CC(=O)c2ccc(Cl)cc2)c1 | inactive
CCc1nc2c(OCC(=O)C(C)(C)C)cccn2c1N(C)C(=O)c1ccccc1F | inactive
CCOc1cc(N2CCOCC2)c(OCC)cc1NC(=O)COc1cccc(Cl)c1 | inactive
CCC(C(=O)Nc1c(C)cccc1C)n1c(-c2cc(C)cs2)nc2ccccc21 (configuration not stated) | inactive
Cc1ccc(NC(=O)CN(C)Cc2ccc(F)cc2)c([N+](=O)[O-])c1 | 9.2 µM (active)
CCOC(=O)COc1ccc([N+](=O)[O-])cc1 | inactive
Cc1ccc(S(=O)(=O)N2CCCCC2)cc1NC(=O)CCNC(=O)c1ccccc1Cl | inactive
CN(CC(=O)Nc1ccccc1F)S(=O)(=O)c1ccc2c(c1)c(=O)n(C)c(=O)n2C | inactive
COc1cccc(CNC(=O)CCC2CCCN(C(=O)c3cc(C)[nH]n3)C2)c1 (configuration not stated) | inactive
Cc1[nH]n(-c2ccccc2)c(=O)c1/C=N/NC(=O)c1ccoc1C | inactive
CCCCOC(=O)c1ccc(NC(c2ccc(C)cc2)P(=O)(OC)OC)cc1 (configuration not stated) | inactive
CSc1ncnc2c1ncn2CC(=O)C1CCC2C3CCC4=CC(=O)CCC4(C)C3CCC12C (configuration not stated) | 23.1 µM (active)
CN(C)c1ccc(/C=C/C=C/c2ccnc3ccccc23)cc1 | 6.51 µM (active)
CN(C)CCNC(=O)c1ccc(-c2cn3c(-c4ccc(Oc5ccccc5)cc4)cnc3cn2)cc1 | inactive
N#Cc1ccc(OC2=NS(=O)(=O)c3ccccc32)cc1 | inactive
Cc1ccc(-c2noc(CSc3nnc(-c4ccncc4)n3-c3ccc(F)cc3)n2)cc1 | 8.2 µM (active)
Cc1ccccc1NC(=O)c1ccc(COc2ccc3c(C)cc(=O)oc3c2)cc1 | inactive
CN(C)CCNC(=O)Nc1cccc(Cl)c1Cl | inactive
COc1ccccc1N=Cc1c(O)c2ccccc2oc1=O | inactive
CC(=O)c1nn(-c2ccc(C)cc2)cc1C(=O)c1cccc(Br)c1 | inactive
CCCn1c(NCc2ccc(N(CC)CC)cc2)nc2ccccc21 | inactive
CCCC(=O)N1CCC1(C)C(=O)NCc1ccc(C(C)C)cc1 (configuration not stated) | inactive
CC1CC(=O)Nc2ccccc2N1S(=O)(=O)c1cccs1 (configuration not stated) | inactive
COCOCCn1cc(CN2CCS(=O)(=O)N(Cc3ccc(-c4ccccc4)cc3)C(CC(C)C)C2=O)nn1 (configuration not stated) | inactive

Structure (SMILES) | Potency
Cc1ccc2nc(NC(=O)C3CCN(S(=O)(=O)c4ccc5c(c4)oc(=O)n5C)CC3)sc2c1 | inactive
COc1cccc(-c2cnc3c(NC(C)=O)cc(-c4cc(F)ccc4OC)cn23)c1 | 7.31 µM (active)
Cc1cccc(Nc2nc(C)nc(N)c2S(=O)(=O)c2ccccc2)c1 | inactive
CN(c1ccccc1)S(=O)(=O)c1ccc(C(=O)NCc2cccnc2)cc1 | inactive
C[C@@H]1CN([C@@H](C)CO)C(=O)CCCn2nncc2CO[C@@H]1CN(C)S(=O)(=O)c1ccc(-c2ccccc2)cc1 | inactive
COC(=O)c1ccc2nc(-c3ccc(C)cc3)c(Cc3ccc(OC)cc3C)n2c1 | inactive
Cc1cc(NC(=O)CSc2nnnn2-c2ccc(F)cc2)no1 | inactive
C=CCn1c(SCC(=O)c2ccc(Br)cc2)nnc1C(C)NC(=O)Cc1ccc(OC)cc1 (configuration not stated) | inactive
CN(C)c1ccc(/C=c2\[nH]c(=O)/c(=C/c3ccc(N(C)C)cc3)[nH]c2=O)cc1 | inactive
CN1CCn2cnc(C(=O)NCC(=O)OC(C)(C)C)c2C1=O | inactive
Cc1cc(C)cc(-n2c(SCC(=O)NCC3CCCO3)nc3c([nH]c4ccccc43)c2=O)c1 (configuration not stated) | inactive
Brc1nc2ncnc(NCc3ccco3)c2[nH]1 | inactive
COc1ccc(Cn2c(=O)oc3ccccc32)cc1 | inactive
CCOC(=O)c1ccc(-c2ccc3ncnc(N(C)Cc4sccc4C)c3c2)o1 | inactive
O=C(Cc1cccs1)N1CCCC(c2nc(-c3ccc(S(=O)(=O)N4CCCC4)cc3)no2)C1 (configuration not stated) | 20.6 µM (active)
Cn1c(=O)c2c(nc(Br)n2CCSc2nc3ccccc3o2)n(C)c1=O | 6.51 µM (active)
O=C(O)C1=C(C(=O)O)C2CCC1C2 | inactive
O=C(c1ccc(S(=O)(=O)c2ccccc2)cc1)N1CCCCCC1 | inactive
COC(=O)[C@@]12C[C@@H](CC(=O)NCCCCc3ccccc3)C(=O)N(Cc3ccccc3)C1=CCC(C)(C)C2 | 23.1 µM (active)
Cc1cc(Br)ccc1NC(=O)CCCOc1cc(=O)n(C)c2ccccc12 | inactive
CCCCN1CC(N2CCN(Cc3cccc(C)c3)CC2)CS1(=O)=O (configuration not stated) | inactive
Cc1nonc1NC(=O)c1oc2ccccc2c1C | inactive
Cc1ccc(C(=O)Nc2nc(-c3ccccc3)ns2)cc1 | inactive
COc1cc(Cn2c3ccc(NC(=O)CC(C)c4ccccc4)cc3c(=O)n2C)ccc1F (configuration not stated) | inactive
COc1cccc(NC(=O)CSC2=Nc3ccccc3C3=NC(CC(=O)NC4CCCCC4)C(=O)N23)c1 (configuration not stated) | inactive

Structure (SMILES) | Potency
CC(C)NC(=O)C1CCC(Cn2c(=O)c3sccc3n(Cc3ccc(F)cc3)c2=O)CC1 (configuration not stated) | inactive
Cc1sc2ccccc2c1CNC[C@H]1O[C@@H](n2ccc(=O)[nH]c2=O)[C@H](O)[C@@H]1O | inactive
CC(OC(=O)c1ccc([N+](=O)[O-])cc1)C(=O)NCC1CCCCC1 (configuration not stated) | inactive
CCn1c(CNc2ccc(OC)cc2)nnc1SCC(=O)c1ccc(OC)cc1 | inactive
CC(C)(C)N1C(=O)c2c(C(=O)OCc3ccccc3)[nH]c(-c3ccccc3)c2C1=O | inactive
Cc1cccc(NC(=O)Nc2ccc(OCc3ccccc3)cc2)n1 | inactive
CC(=O)Nc1cc(-c2cccc(CO)c2)cn2c(-c3cccc(C(F)(F)F)c3)cnc12 | inactive
Nc1ncnc2c1ncn2[C@@H]1O[C@H](C(=O)NS(=O)(=O)c2c(Cl)nc3sccn23)[C@@H](O)[C@H]1O | inactive
CC(C)CNC(=O)C1(C)CCCN1C(=O)CSc1ccccc1 (configuration not stated) | inactive
C=CC[n+]1c(-c2ccc(C)cc2)csc1NNC(=O)Nc1ccccc1 | 14.6 µM (active)
O=C(OCc1cn([C@H]2C[C@H](c3ccccc3)N(C(=O)c3cccs3)C[C@@H]2O)nn1)c1ccccc1 | inactive
Cc1cc2nc(C)n(CCCNC(=O)Nc3ccccc3)c2cc1C | 23.1 µM (active)
O=C(CC(O)(C(F)(F)F)C(F)(F)F)Nc1ccc(Cl)c(Cl)c1 | 3.26 µM (active)
CCCCCn1c(=O)[nH]c2cc(C(=O)Nc3ccc(F)cc3)ccc2c1=O | inactive
COc1ccc2[nH]c(=S)cc(C)c2c1 | 14.6 µM (active)
COc1ccc2c(c1)CCc1c(C(=O)Nc3c(C)n(C)n(-c4ccccc4)c3=O)noc1-2 | 18.4 µM (active)
Cc1ccc(NC(=O)/C(=C/c2ccc([N+](=O)[O-])cc2)NC(=O)c2ccccc2)cc1 | inactive
CCCCC[C@@H]1C=C(C(=O)OCC)[C@H](c2ccccc2)N1S(=O)(=O)c1ccc(C)cc1 | inactive
CCC(C)NC(=O)c1ccccc1NC(=O)c1ccccc1N(C)S(C)(=O)=O (configuration not stated) | inactive
CCOc1cc(C2C(C(=O)OC)=C(C)NC3=C2C(=O)c2ccccc23)ccc1O (configuration not stated) | inactive
O=C(COC(=O)CCc1ccc(S(=O)(=O)N2CCOCC2)cc1)Nc1cccc(Cl)c1 | inactive
COc1ccc(C(=O)NNC(=S)NC(=O)c2ccccc2[N+](=O)[O-])cc1 | inactive
